SMILES strings stand for the structures. Calls of active or inactive are those of the source. Unless noted, no rule for the calls is given here.

Consider five compounds from PubChem BioAssay.

The nature of experiment [1]: compounds binding Alexa647 anti-His antibody – biochemical, small-molecule microarray, 635 nm fluorescence, artefact control for SMM control protein annotation, primary screen (AID 1128).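 Also: score merges feature fluorescence with signal-to-noise for each printed compound spot.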 To be noted: higher = more signal.
The subject of experiment [2] is Human papillomavirus type 1a E7 protein (residues 1-88). The experiment in a line: HPV1a E7 small-molecule binders, primary screen, biochemical, small-molecule microarray, residues 1-88, 635 nm (AID 1129). The settings on record: small-molecule microarray binding, fluorescence 635 nm; higher = more signal.
Experiment [3] deals with Focal adhesion kinase 1 (Homo sapiens) (UniProt Q05397). Nature of the experiment: PTK2 protein binding on printed compound slides – biochemical, small-molecule microarray, 635/667 nm fluorescence, BSA, DTT, primary screen (AID 1130).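 Also: composite of spot emission at 667 nm and signal to noise over triplicate slides.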 To be noted: 635 nm fluorescence, higher = more signal.
Focal adhesion kinase 1 (Homo sapiens), sequence (Q05397 whole entry, looked up): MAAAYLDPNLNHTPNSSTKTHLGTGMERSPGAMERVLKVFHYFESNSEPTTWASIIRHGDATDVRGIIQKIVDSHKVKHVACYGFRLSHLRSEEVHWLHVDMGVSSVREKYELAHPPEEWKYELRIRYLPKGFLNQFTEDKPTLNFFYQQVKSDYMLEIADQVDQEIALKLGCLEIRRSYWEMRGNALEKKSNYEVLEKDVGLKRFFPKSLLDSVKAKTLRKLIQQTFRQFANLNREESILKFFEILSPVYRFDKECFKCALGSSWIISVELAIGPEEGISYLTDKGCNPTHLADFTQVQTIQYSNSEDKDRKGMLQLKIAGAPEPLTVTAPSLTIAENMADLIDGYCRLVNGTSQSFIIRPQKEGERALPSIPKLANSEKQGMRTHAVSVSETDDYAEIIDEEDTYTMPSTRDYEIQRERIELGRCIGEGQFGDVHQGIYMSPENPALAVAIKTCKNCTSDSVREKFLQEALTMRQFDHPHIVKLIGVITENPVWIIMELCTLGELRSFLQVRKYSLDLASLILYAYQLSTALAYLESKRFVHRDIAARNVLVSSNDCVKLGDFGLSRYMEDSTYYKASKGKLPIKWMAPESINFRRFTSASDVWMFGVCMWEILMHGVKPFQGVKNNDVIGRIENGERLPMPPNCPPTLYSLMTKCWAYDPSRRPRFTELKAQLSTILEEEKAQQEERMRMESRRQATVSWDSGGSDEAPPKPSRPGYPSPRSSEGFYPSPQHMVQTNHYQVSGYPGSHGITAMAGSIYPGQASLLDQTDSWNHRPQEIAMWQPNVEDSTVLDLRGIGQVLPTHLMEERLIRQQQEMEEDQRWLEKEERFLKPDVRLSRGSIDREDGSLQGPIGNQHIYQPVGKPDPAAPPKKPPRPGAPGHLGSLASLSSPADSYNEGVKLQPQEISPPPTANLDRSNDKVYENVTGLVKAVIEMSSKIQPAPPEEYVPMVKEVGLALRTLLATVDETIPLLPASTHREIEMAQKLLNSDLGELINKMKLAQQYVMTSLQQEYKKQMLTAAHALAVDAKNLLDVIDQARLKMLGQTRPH
The subject of experiment [4] is Fibrinogen (Alexa647-labelled). The experiment in a line: Alexa647-fibrinogen binding to printed small molecules – biochemical, small-molecule microarray, 635/667 nm fluorescence, artefact control for SMM control-protein annotation, profiling panel (AID 1131).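 Also: z-score merges 667 nm fluorescence with per-spot signal-to-noise over triplicate slides.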 The settings on record: fibrinogen-A647 binding fluorescence, higher = more signal.
Experiment [5] concerns the target Follistatin (Homo sapiens) (UniProt P19883). Nature of the experiment: FST protein binding to printed compounds – biochemical, small-molecule microarray, 635/667 nm fluorescence, primary screen (AID 1132). To be noted: 635 nm fluorescence, higher = more signal.
In experiment [6] the target is Fibroblast growth factor 2 (Homo sapiens) (UniProt P09038). The experiment in a line: basic fibroblast growth factor binding to printed compounds – biochemical, small-molecule microarray, 635/667 nm fluorescence, primary screen (AID 1133). To be noted: FGF2, fluorescence 635/667, higher = more signal.
Fibroblast growth factor 2 (Homo sapiens), sequence (P09038 whole entry, looked up): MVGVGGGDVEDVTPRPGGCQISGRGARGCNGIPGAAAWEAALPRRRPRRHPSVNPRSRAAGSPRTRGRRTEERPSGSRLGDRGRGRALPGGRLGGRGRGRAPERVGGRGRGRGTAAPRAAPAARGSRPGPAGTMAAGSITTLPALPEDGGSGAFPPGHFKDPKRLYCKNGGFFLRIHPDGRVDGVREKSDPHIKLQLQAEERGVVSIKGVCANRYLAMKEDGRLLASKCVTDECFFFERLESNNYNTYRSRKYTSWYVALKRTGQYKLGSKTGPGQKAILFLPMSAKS
A short description of experiment [7]: JC-1 mitochondrial potential readout, lung cancer cells – cell-based, A549, JC-1 fluorescence, basal, 24 h, 100 nL, profiling panel (AID 1138).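 Also: A549 lung adenocarcinoma cells under basal conditions with no added stimulus; test concentration not given here.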 To be noted: higher = more signal.
The subject of a further experiment is Lefty1. Nature of the experiment: Lefty1 protein binding to printed compounds – biochemical, small-molecule microarray, 635/667 nm fluorescence, primary screen (AID 1139). To be noted: fluorescence 635/667, higher = more signal.
In experiment [8] the test system is wheat germ agglutinin (Triticum aestivum), Alexa647-labelled. Nature of the experiment: Alexa647-WGA lectin binding to printed small molecules – biochemical, small-molecule microarray, 635/667 nm fluorescence, artefact control for SMM control-protein annotation, profiling panel (AID 1140).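 Also: score merges 667 nm feature emission with signal to noise over triplicate slides.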 To be noted: WGA-A647 binding, 635 nm fluorescence, higher = more signal.

The target of experiment [9] is Luciferin 4-monooxygenase (Photinus pyralis) (UniProt P08659). The experiment in a line: inhibition of purified Photinus pyralis luciferase – biochemical, luminescence, purified enzyme, 2006 set, primary screen (AID 1141).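 Also: cell-free assay with purified firefly luciferase at 100 ng per well in PBS; test concentration not given here.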 The settings on record: purified firefly luciferase, SteadyGlo luminescence, 30 min; higher = more signal, called active from +8 up or from −8 down.
Luciferin 4-monooxygenase (Photinus pyralis), sequence (P08659 whole entry, looked up): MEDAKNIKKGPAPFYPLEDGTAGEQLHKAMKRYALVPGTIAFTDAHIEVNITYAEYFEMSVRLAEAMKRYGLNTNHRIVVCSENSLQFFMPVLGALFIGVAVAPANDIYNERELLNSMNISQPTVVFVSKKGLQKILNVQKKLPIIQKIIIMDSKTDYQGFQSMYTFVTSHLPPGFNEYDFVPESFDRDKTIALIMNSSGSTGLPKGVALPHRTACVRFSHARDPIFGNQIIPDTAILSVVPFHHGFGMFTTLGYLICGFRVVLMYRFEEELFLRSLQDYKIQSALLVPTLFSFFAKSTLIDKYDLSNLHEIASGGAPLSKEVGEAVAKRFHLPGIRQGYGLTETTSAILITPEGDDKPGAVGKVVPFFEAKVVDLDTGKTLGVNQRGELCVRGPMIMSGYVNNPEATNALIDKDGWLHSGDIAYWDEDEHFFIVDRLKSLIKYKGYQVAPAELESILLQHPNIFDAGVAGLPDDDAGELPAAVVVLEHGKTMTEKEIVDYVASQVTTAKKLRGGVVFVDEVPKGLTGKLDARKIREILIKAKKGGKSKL

Experiment [10] deals with Wnt5a (protein binding on small-molecule microarray). The experiment in a line: small molecules binding Wnt5a protein – biophysical, small-molecule microarray, 635/667 nm fluorescence, primary screen (AID 1142).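 Also: fluorescence read at 667 nm with signal to noise per printed feature.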 To be noted: 635 nm fluorescence, higher = more signal.
The nature of experiment [11]: ATP-based viability of Huh7 replicon cells – cell-based, CellTiter-Glo luminescence, basal, 48 h, cytotoxicity control for HCV replication inhibitor project, primary screen (AID 1143).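 Also: Huh7 hepatoma cells carrying a hepatitis C replication reporter with no stimulus; test concentration not given here.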 To be noted: higher = more signal, called active from +8 up or from −8 down.
Experiment [12] in a line: Pseudomonas biofilm growth suppression – PAO1 strain, BacTiter-Glo luminescence, LB-PBS, primary screen (AID 1144). The settings on record: P. aeruginosa PAO1 biofilm, 12 h, higher = more signal.
Experiment [13] is described as follows: basal CRE-LacZ reporter activity in PC12 – cell-based, unstimulated, primary screen (AID 1145). The settings on record: no forskolin, luminescence, 4.5 h, higher = more signal, called active from +8 up or from −8 down.
Experiment [14] can be described thus: forskolin-driven CRE-LacZ activity in PC12 – cell-based, CRE-LacZ reporter, forskolin-stimulated, primary screen (AID 1146).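 Also: PC12 cells with 6xCRE LacZ reporter stimulated by forskolin 10 µM; beta-galactosidase reporter signal reflecting CREB driven transcription.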 To be noted: luminescence, 4.5 h, higher = more signal, called active from +8 up or from −8 down.
The target in experiment [15] is Streptavidin (Streptomyces avidinii) (UniProt P22629). Nature of the experiment: compounds binding control protein streptavidin – biophysical, small-molecule microarray, 635/667 nm fluorescence, artefact control for SMM compound annotation, primary screen (AID 1147).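 Also: signal reflects streptavidin binding to arrayed compounds as a control protein.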 To be noted: higher = more signal.
Streptavidin (Streptomyces avidinii), sequence (P22629 whole entry, looked up): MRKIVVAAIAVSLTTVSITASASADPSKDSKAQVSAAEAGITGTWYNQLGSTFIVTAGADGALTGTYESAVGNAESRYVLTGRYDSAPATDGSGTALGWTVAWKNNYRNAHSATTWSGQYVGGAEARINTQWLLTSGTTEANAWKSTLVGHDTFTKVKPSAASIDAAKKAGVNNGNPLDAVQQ
Experiment [16] can be described thus: probe aInhba binding on compound microarray – biochemical, small-molecule microarray, 635/667 nm fluorescence, primary screen (AID 1148).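 Also: score merges 667nm spot fluorescence with signal-to-noise for antibody binding to printed compounds.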 To be noted: higher = more signal.
Experiment [17] has as its target Torsin-1A (Homo sapiens) (UniProt O14656). Nature of the experiment: TOR1A wild-type binding on microarray – cell lysate, small-molecule microarray, lysate, 635/667 nm, primary screen (AID 1149). To be noted: COS7 hTOR1A-WT lysate, 635 nm fluorescence, higher = more signal.
The target is the same in experiment [18]. The experiment in a line: torsin A mutant lysate binding on microarrays – cell lysate, small-molecule microarray, COS7 lysate, 635/667 nm fluorescence, primary screen (AID 1150).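 Also: score pools 667 nm emission and signal to noise measuring lysate protein binding.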 The settings on record: COS7 hTOR1A mutant lysate, 635 nm fluorescence, higher = more signal.
Experiment [19] has as its system Sonic hedgehog protein (Shh). Nature of the experiment: Sonic hedgehog microarray binding compounds – biochemical, small-molecule microarray, 635/667 nm fluorescence, primary screen (AID 1151).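 Also: Shh protein binding to compounds spotted on small-molecule microarray slides; score combines spot fluorescence intensity with signal-to-noise across triplicate slides.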 To be noted: 635 nm fluorescence, higher = more signal.

Follistatin (Homo sapiens), sequence (P19883 whole entry, looked up): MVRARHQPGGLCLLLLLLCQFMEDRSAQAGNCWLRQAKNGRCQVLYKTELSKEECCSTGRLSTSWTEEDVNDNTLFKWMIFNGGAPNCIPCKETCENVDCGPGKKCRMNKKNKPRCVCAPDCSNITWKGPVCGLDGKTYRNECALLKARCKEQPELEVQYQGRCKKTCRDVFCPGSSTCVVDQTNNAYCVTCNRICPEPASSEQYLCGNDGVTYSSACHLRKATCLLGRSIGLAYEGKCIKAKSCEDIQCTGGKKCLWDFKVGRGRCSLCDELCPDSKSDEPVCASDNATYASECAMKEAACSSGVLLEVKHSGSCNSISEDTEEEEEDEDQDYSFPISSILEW
Torsin-1A (Homo sapiens), sequence (O14656 whole entry, looked up): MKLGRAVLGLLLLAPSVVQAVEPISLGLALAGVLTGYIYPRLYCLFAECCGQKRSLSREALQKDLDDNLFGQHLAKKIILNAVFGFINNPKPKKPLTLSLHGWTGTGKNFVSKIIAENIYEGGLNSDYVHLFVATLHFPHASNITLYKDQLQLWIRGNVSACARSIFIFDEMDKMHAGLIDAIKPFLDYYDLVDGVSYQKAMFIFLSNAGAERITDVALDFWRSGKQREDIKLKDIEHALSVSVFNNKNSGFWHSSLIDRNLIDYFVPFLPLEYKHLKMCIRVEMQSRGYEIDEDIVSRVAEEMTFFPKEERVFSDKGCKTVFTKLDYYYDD

With `C=CCC(OC(C)=O)[C@@H]1[C@@H](N(Cc2ccc(-c3cccc(C(F)(F)F)c3)o2)C(=O)c2cccc3ccccc23)c2cc(OCCCO)ccc2N1C(=O)Cc1ccc(OC)cc1` (stereo not given in full), the composite z-score in [1] was -0.0466; in experiment [2], -1.02; in experiment [3] it was -0.104; in [4] it was -0.765; in experiment [5], 0.998; in experiment [6], -0.0117. Further, the composite z-score was 0.229 in the experiment on Lefty1; 0.0854 in experiment [8]; -0.307 in experiment [10]; -0.551 in experiment [15]; -0.102 in [16]; -0.577 with Torsin-1A (Homo sapiens) [17]. Further, the composite z-score with Torsin-1A (Homo sapiens) [18] came to 0.264; in experiment [19], 0.439. Besides, the z-score was -0.465 in [7]; 0.638 (inactive) in [9]; -2.29 (inactive) in [11]; 0.302 (inactive) in experiment [12]; -0.593 (inactive) in experiment [13]; 0.0843 (inactive) in experiment [14].
As to `COc1ccc(C(O)C2C=CC3C(=O)N(c4ccccc4)C(=O)C3N2Nc2ccccc2)cc1` (stereo not given), the composite z-score in experiment [1] stood at 0.85; in experiment [2] it was 1.08; in experiment [3] it was 0.72; in [4] it was 1.01; in experiment [5], 0.955; in [6] it was 0.0088. The composite z-score with Lefty1 was 0.817; in experiment [8], 1.1; in [10], 0.256; in experiment [15], 0.571; in experiment [16], 0.105; in the experiment with Torsin-1A (Homo sapiens) [17], -0.109. Moreover, the composite z-score was 0.692 in the experiment with Torsin-1A (Homo sapiens) [18] and 0.393 in experiment [19]. Further, the z-score in [7] was 0.204; in [9], -0.182 (inactive); in experiment [11], -0.0351 (inactive); in experiment [12], -0.0851 (inactive); in [13], 0.426 (inactive); in experiment [14], -0.356 (inactive).
With `C=C(COC)/C(=C/C[C@H](OC(C)=O)c1cccc(OCCO)c1)c1cnc2ccccc2c1`, the composite z-score in experiment [1] is 0.18; in experiment [2], 1.02; in experiment [3], -0.105; in [4] it was 0.246; in experiment [5] it was 1.46; in experiment [6], 1.57. Further, the composite z-score with Lefty1 amounted to 1.53; in experiment [8], 1.14; in experiment [10] it was 0.484; in experiment [15] it was 1.46; in experiment [16], 0.109; in the experiment with Torsin-1A (Homo sapiens) [17], 1.24. The composite z-score in the experiment with Torsin-1A (Homo sapiens) [18] worked out at 0.583; in [19], 2.11. Besides, the z-score was 1.05 in experiment [7]; -1.06 (inactive) in experiment [9]; -0.184 (inactive) in experiment [11]; 0.167 (inactive) in experiment [12]; 3.72 (inactive) in [13]; 0.298 (inactive) in [14].
As for `COCC(=C=CC[C@@H](O)c1ccc(OCCO)cc1)CCO`, the composite z-score in experiment [1] is 0.656; in experiment [2], 0.529; in experiment [3], 0.17; in [4], -0.97; in experiment [5] it was 1.08; in [6], 0.517. Also, the composite z-score with Lefty1 is 0.993; in [8], 1.27; in experiment [10] it was 0.0576; in experiment [15], -0.471; in experiment [16], -0.0762; with Torsin-1A (Homo sapiens) [17], 0.995. The composite z-score with Torsin-1A (Homo sapiens) [18] amounted to 0.966; in experiment [19] it was 1.59. The z-score in [7] is 0.721; in experiment [9], -0.776 (inactive); in experiment [11], -0.258 (inactive); in [12], -0.934 (inactive); in [13] it was 0.0986 (inactive); in [14], -0.482 (inactive).
Consider `COc1ccc(C#Cc2ccc3c(c2)[C@]2(C(=O)N3)[C@H](c3ccc(OCCO)cc3)N3[C@H](c4ccccc4)[C@H](c4ccccc4)OC(=O)[C@H]3[C@@H]2C(=O)N2CCc3cc(OC)c(OC)cc3C2)cc1`, for which the composite z-score in experiment [1] stood at 0.78; in experiment [2] it was 1.18; in experiment [3], 0.946; in experiment [4], 0.532; in experiment [5], 1.44; in experiment [6], 1.49. Moreover, the composite z-score is 1.17 in the experiment on Lefty1; 0.863 in [8]; 1.04 in experiment [10]; 1.83 in experiment [15]; -0.308 in experiment [16]; 0.394 with Torsin-1A (Homo sapiens) [17]. The composite z-score with Torsin-1A (Homo sapiens) [18] worked out at 0.722; in experiment [19], 2.15. Besides, the z-score was -1.14 in experiment [7]; -0.922 (inactive) in experiment [9]; -0.632 (inactive) in experiment [11]; -0.221 (inactive) in [12]; 0.478 (inactive) in experiment [13]; 0.198 (inactive) in experiment [14].
